FBW7 activator: human FBW7 E3 ligase activation, primary screen. normalized activity (activation), % at 26.1 µM. AlphaScreen FBW7–phospho-cyclin E peptide binding, activator screen. Q969H0. 650,000 tested, 0.13% active; in the data active = normalized activity above about 1.9%;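 note: purified mutant Fbw7 with reduced substrate affinity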
TEAD-YAP inh: TEAD-YAP interaction inhibition | HEK-TIYL cells, TEAD-Gal4/YAP UAS-luciferase luminescence | inhibition, % at 9.12 µM | 640,000 tested, 1.4% active | AID 1259422; in the data active = inhibition above about 32%;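 note: 0% = median of test compound wells and 100% = reference inhibitor wells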
GPR151 ag: human GPR151 activation; AID 1508602; 650,000 tested, 1% active; PathHunter beta-arrestin GPR151 cells, luminescence; Q8TDV0; activation, % at 11.2 µM; in the data active = activation above about 4.9%;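 note: 0% = median of compound wells and 100% = cells with positive control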
Target sequence (Q8TDV0 whole entry, looked up): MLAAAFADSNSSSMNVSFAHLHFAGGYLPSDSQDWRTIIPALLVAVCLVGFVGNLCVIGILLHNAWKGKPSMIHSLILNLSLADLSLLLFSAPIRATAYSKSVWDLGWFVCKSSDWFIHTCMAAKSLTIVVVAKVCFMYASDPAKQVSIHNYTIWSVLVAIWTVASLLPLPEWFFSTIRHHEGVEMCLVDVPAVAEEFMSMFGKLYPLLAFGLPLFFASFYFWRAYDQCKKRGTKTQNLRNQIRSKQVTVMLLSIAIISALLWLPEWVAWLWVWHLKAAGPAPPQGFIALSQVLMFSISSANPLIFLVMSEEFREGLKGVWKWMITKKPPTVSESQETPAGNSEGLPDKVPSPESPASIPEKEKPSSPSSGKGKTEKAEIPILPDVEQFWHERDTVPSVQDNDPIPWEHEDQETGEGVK
MITF inh: blocks human microphthalmia-associated transcription factor | inhibition, % at 2.6 µM | 650,000 tested, 0.91% active | O75030 | AlphaScreen MITF homodimerization, bead proximity signal; in the data active = inhibition above about 50%;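 note: 0% = vehicle wells with protein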
GPR151 conf act: confirmation of human GPR151 activators. shares compounds with GPR151 ag. GPR151 PathHunter beta-arrestin cells, luminescence, 90 min; % of EA-reagent control over plate median. activation, % at 11.2 µM. 6,700 tested, under 10 active. AID 1508609;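 active = mean percent activation across replicates above the confirmation screen cutoff of 4.91%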
GPR119 ag: counter-screen for GPR151 activators: effect on human GPR119; shares compounds with GPR151 ag; GPR119 PathHunter beta-arrestin cells, luminescence, 90 min; 0 = compound-well median, 100 = enzyme-acceptor control; activation, % at 11.2 µM; 6,700 tested, 0.3% active;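 active = mean percent activation in the counterscreen above 29.09%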;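 note: counterscreen on off-target GPR119 to flag nonselective hits from the GPR151 activator screen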
The depositor's hits bear a star; x = no result shown. Hits are enriched below; roughly 3.4% of the tested compounds scored in any of these assays.

SMILES	FBW7 activator	TEAD-YAP inh	GPR151 ag	MITF inh	GPR151 conf act	GPR119 ag
O=C(Nc1nncs1)c1cccc(Br)c1	0	-15	2	0	x	x
Cc1noc(/C=C\c2ccc(N3CCCC3)cc2)c1[N+](=O)[O-]	0	-9	2	-7	x	x
COc1ccc(/C=C(/NC(=O)c2ccccc2I)C(=O)O)cc1	0	-5	-1	0	x	x
CCCCC/C=C\C/C=C\C/C=C\CCCCCCC(=O)OCC	x	x	9.1*	4	0	4
O=C(NC1CCCC1)N1CCN(c2nc3ccc(F)cc3s2)CC1	0	-2	6.4*	6	0	6
O=C(c1ccccc1F)N1CCN(Cc2c[nH]c3ccccc23)CC1	0	16	-1	35	x	x
Cc1nc2sccn2c(=O)c1S(=O)(=O)N1CCC(Cc2ccccc2)CC1	0	-4	6.2*	5	0	0
CCN(C(=O)C1CCCN1S(=O)(=O)c1cccc2nsnc12)c1cccc(C)c1 (configuration not stated)	0	7	8.2*	17	-1	2
CC[C@@H](C(=O)[C@@H](C)[C@@H](O)[C@H](C)CCc1ccc(C)c(O)c1C(=O)O)[C@H]1O[C@](CC)([C@H]2CC[C@](O)(CC)[C@H](C)O2)C[C@@H]1C	0	31	21*	-4	-1	-11
COc1ccc(OC)c(CN2CCN(S(=O)(=O)c3ccccc3)CC2)c1	0	-4	-1	14	x	x
CC(=O)OC12CC3C(C1C(C)=NN2C(=O)C(=O)N1N=C(C)C2C4C(CC21OC(C)=O)C4(C)C)C3(C)C (configuration not stated)	0	1	7.8*	-3	0	2
COc1ccc(C(=O)O/N=C(\N)c2ccc(OC)c(OC)c2)c(OC)c1	0	-24	0	1	x	x
CCOc1ccccc1C1C(C(=O)OC)=C(N)OC2=C1C(=O)CCC2 (configuration not stated)	1	1	6.0*	12	1	6
CCCCOC(=O)NC(C(F)(F)F)C(F)(F)F	0	7	-1	12	x	x
COC(=O)Cn1nc(C)n2cccc2c1=O	0	8	-1	7	x	x
Cc1ccc(C(=O)NC(C)C2CC3CCC2C3)cc1 (configuration not stated)	0	-12	10*	0	1	3
CC(C)Oc1nc(-c2ccccc2Cl)nc2ccccc12	0	4	1	1	x	x
CCn1c(-c2cccc(Cl)c2)n[nH]c1=S	0	5	-1	12	x	x
COc1cc(Nc2nc(NCCO)c3ncn(-c4ccccc4)c3n2)cc(OC)c1OC	0	28	0	0	x	x
Cc1nc(CN(C)Cc2ccc(C(=O)NCc3ccccc3Cl)c(=O)[nH]2)cs1	0	-15	5.2*	4	0	3
COc1cc(C2CC(=O)Nc3cc(C)c(C)cc32)cc(OC)c1OC (configuration not stated)	0	49*	13*	7	1	12
COc1ccccc1-c1ccc(=O)n(CC(=O)Nc2ccc(Br)cc2)n1	0	5	9.6*	-2	0	-5
CCS(=O)(=O)Nc1cc([N+](=O)[O-])ccc1OC	0	7	0	-6	x	x
O=S(=O)(c1ccc(F)cc1)n1nc(C(F)(F)F)c2cnccc21	0	6	5.3*	2	0	2
Cc1c2cnn(CC(=O)N(C)Cc3ccccc3)c(=O)c2c(C)n1Cc1cccc(Cl)c1	0	5	0	9	x	x
O=C(O)c1ccc(NC(=O)c2cc(NC(=O)c3ccc([N+](=O)[O-])cc3)cc(C(=O)Nc3ccc(C(=O)O)cc3)c2)cc1	0	-6	0	-49	x	x
CCc1cc(N2CCN(C)CC2)n2nc3nc(C)cc(C)c3c2n1	0	-12	7.2*	-4	1	11
CCC(C)OC(=O)C1=C(C)NC(=O)NC1c1cccc(Br)c1 (configuration not stated)	0	-19	-1	14	x	x

Screening data from PubChem.
